About 8,800 targets were measured; listed, in parts, are those with a hit and a random draw of the rest. About 0.5% of all pairs of compound and target were hits.
compound: C1=CC=C2C(=C1)C3=NNC4=CC=CC(=C43)C2=O; assay: log2 fold change, soluble protein after heating vs DMSO (PISA); higher = thermal stabilisation; K562 lysate, 10 uM; active = over 0.2 and 3.5 SD of the protein, either way, in both replicates (recomputed)
Method in brief: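 Following dounce homogenisation of K562 pellets in PBS pH 7.4 with 1 mM MgCl2, crude extract at 1 mg/mL protein was incubated for 30 min with 10 μM compound. Aliquots were then heated for 3 min over 48°C-58°C and pooled, NP-40 was added to 0.5% at 4°C, and soluble protein was recovered as the supernatant at 21,000xg for 90 min. Channel-sum-equalised TMTpro 16plex LC-MS/MS quantified this protein. Each value, from duplicates, is a log-two fold change in thermal stability relative to solvent controls.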

UniProt Q8N0Z6, sequence (Q8N0Z6 whole entry, looked up): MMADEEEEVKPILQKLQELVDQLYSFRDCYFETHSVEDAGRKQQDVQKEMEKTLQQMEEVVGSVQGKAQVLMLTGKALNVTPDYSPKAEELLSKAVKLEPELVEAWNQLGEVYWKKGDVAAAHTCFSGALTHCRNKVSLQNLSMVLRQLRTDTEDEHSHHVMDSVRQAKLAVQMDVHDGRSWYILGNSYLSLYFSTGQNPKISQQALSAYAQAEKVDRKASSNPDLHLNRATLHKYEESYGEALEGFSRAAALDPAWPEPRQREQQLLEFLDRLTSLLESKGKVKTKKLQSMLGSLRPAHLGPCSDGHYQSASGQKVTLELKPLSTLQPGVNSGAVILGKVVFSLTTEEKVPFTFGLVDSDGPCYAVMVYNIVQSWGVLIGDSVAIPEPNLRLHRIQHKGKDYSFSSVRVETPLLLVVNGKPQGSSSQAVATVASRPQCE
UniProt Q96CW5, sequence (Q96CW5 whole entry, looked up): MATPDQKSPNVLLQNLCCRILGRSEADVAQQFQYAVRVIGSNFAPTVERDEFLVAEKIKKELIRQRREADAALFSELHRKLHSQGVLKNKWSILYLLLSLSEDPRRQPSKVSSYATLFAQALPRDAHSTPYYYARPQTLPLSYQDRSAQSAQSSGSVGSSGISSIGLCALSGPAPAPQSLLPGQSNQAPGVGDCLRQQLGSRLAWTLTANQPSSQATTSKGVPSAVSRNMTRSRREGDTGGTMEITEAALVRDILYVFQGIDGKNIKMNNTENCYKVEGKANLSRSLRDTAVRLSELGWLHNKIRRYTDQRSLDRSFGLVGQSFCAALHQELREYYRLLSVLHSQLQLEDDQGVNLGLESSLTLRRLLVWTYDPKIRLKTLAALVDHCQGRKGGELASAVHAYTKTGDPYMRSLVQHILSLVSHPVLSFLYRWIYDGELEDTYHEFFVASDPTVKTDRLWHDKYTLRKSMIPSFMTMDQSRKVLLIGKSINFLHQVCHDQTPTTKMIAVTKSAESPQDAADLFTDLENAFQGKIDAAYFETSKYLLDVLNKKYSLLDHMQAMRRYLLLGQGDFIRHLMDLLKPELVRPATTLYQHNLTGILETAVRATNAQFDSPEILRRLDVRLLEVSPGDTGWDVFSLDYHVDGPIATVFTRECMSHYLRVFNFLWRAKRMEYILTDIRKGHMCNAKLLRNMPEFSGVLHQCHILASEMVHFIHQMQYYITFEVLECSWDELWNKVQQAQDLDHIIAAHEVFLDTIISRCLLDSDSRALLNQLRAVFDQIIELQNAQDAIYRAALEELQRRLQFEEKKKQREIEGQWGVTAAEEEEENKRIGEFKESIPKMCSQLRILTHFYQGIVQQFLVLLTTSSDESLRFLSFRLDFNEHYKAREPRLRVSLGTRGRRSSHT
UniProt Q12815, sequence (Q12815 whole entry, looked up): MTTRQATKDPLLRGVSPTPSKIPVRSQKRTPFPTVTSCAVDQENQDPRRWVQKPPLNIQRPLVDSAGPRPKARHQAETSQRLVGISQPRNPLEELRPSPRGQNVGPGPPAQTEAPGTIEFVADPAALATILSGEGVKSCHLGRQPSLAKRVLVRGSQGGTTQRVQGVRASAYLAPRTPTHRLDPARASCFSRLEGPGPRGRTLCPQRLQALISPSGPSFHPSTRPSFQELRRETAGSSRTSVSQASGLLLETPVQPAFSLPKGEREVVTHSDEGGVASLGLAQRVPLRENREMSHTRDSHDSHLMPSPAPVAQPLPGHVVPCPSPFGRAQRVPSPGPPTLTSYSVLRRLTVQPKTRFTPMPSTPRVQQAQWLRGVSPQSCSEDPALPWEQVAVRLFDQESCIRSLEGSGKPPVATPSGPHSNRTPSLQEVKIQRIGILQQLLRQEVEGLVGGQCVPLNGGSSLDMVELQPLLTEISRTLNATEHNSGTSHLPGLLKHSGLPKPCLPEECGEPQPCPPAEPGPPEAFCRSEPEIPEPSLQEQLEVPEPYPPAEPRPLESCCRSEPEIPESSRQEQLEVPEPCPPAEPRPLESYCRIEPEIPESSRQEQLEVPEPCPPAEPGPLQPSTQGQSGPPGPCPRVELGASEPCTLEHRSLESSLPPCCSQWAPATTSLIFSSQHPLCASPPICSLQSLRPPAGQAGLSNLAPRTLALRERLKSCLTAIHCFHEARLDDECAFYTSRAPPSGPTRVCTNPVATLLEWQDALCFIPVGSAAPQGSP
UniProt O43493, sequence (O43493 whole entry, looked up): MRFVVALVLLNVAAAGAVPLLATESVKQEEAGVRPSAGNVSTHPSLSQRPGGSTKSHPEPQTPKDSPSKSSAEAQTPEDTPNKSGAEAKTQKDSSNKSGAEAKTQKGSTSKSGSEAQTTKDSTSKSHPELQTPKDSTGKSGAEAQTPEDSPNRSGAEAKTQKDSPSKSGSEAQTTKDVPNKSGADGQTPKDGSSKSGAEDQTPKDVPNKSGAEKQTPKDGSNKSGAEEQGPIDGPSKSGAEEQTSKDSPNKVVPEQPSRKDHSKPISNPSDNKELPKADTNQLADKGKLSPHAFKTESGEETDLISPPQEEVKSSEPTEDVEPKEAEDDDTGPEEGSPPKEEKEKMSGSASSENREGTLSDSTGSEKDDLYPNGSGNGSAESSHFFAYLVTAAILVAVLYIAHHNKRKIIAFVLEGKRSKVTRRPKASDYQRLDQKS
UniProt O95857, sequence (O95857 whole entry, looked up): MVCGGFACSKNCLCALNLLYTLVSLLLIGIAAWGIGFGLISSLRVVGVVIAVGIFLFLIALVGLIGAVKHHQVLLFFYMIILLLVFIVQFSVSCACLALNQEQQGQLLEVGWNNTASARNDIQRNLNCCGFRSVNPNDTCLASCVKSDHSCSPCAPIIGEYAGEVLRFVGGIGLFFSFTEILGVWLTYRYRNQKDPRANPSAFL
UniProt A6NFQ2, sequence (A6NFQ2 whole entry, looked up): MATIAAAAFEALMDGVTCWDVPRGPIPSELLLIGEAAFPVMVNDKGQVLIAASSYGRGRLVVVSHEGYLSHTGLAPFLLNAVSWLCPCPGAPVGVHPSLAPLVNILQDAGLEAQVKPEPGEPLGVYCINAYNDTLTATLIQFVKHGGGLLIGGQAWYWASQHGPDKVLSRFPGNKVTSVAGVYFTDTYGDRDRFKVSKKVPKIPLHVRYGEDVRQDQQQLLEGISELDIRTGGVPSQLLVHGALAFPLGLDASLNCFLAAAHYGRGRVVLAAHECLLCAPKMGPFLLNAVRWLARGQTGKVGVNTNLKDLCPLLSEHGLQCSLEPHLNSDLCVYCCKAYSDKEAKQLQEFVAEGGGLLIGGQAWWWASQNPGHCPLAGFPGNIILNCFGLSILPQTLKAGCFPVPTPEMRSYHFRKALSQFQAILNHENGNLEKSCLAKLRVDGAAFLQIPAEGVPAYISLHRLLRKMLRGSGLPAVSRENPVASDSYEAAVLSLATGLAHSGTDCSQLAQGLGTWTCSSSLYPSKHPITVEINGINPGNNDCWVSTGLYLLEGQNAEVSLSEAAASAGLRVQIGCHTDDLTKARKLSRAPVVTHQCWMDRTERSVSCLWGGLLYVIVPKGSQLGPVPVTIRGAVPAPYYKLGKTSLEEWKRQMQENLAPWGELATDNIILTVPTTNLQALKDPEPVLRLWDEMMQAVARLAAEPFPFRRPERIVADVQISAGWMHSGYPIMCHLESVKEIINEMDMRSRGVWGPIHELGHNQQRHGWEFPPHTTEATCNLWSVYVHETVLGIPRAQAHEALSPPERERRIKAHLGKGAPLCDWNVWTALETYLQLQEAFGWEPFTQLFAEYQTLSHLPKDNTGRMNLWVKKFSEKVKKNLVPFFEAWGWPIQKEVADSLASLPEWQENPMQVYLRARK
UniProt P67936, sequence (P67936 whole entry, looked up): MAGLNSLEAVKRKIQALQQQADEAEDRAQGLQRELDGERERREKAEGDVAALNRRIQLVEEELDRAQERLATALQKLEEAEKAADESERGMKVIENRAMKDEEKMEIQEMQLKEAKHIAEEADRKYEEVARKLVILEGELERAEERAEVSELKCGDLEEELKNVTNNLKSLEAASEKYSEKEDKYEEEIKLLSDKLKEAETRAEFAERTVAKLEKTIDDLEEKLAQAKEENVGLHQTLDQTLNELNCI
UniProt Q9NUY8, sequence (Q9NUY8 whole entry, looked up): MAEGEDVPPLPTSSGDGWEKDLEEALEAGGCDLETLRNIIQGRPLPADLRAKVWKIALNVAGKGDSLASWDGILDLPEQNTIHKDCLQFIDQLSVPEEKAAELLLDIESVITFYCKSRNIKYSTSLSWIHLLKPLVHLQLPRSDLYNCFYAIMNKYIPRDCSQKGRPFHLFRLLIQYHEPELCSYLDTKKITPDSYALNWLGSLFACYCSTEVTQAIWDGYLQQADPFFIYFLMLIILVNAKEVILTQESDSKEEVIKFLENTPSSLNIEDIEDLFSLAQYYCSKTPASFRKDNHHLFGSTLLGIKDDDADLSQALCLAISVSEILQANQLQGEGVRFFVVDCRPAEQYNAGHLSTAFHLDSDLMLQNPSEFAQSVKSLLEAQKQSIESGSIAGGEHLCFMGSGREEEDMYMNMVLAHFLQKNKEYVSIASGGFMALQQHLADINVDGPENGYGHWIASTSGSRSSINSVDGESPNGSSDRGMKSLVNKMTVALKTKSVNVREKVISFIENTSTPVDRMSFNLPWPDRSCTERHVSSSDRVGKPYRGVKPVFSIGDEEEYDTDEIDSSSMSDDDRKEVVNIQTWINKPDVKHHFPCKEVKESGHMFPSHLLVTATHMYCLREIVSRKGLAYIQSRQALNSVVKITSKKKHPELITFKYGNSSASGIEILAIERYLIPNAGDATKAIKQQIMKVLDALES
UniProt P51668, sequence (P51668 whole entry, looked up): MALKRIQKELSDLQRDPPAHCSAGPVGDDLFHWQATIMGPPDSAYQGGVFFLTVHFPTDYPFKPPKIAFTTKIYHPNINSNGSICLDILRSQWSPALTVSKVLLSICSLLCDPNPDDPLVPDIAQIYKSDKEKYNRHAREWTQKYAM
UniProt Q9P0S9, sequence (Q9P0S9 whole entry, looked up): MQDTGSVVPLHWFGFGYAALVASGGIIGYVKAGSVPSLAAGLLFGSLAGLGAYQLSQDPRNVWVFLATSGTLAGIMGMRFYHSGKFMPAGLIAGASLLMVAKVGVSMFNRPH

log2 fold change, inactive:
TOR3A (UniProt Q9H497) -0.087
TRAF2 isoform 2 (UniProt Q12933) -0.015
TBRG4 (UniProt Q969Z0) -0.031
TBL3 (UniProt Q12788) 0.043
UBE3B (UniProt Q7Z3V4) -0.022
TRA2A (UniProt Q13595) -0.024
TJP1 isoform 2 (UniProt Q07157) -0.041
TPM4 isoform 2 (UniProt P67936) -0.016
TUBGCP3 (UniProt Q96CW5) 0.012
TGOLN2 isoform 7 (UniProt O43493) 0.012
TSPAN13 (UniProt O95857) -0.167
TIMELESS (UniProt Q9UNS1) -0.068
TRMT2A (UniProt Q8IZ69) -0.004
TTC12 isoform 2 (UniProt Q9H892) -0.019
TMPO (UniProt P42167) -0.073
TBK1 (UniProt Q9UHD2) 0.238
TGFBRAP1 (UniProt Q8WUH2) -0.056
TMEM14C (UniProt Q9P0S9) 0.063
TMEM164 (UniProt Q5U3C3) -0.211
TPM3 (UniProt P06753) 0.068
TTI2 (UniProt Q6NXR4) -0.015
TBC1D23 (UniProt Q9NUY8) -0.018
TRIM25 (UniProt Q14258) 0.008
UBE2D1 (UniProt P51668) -0.006
TPP2 (UniProt Q5VZU9) -0.013
TRMT12 (UniProt Q53H54) -0.047
TCAF2 (UniProt A6NFQ2) -0.033
TRIM56 (UniProt Q9BRZ2) 0.033
TTC27 (UniProt Q6P3X3) -0.028
UBR5 (UniProt O95071) -0.033
TROAP (UniProt Q12815) -0.027
TUBGCP2 isoform 4 (UniProt Q9BSJ2) -0.029
TTC5 (UniProt Q8N0Z6) 0.016
TRIM33 (UniProt H0Y612) -0.009
TP53RK (UniProt Q96S44) 0.042
TFCP2 (UniProt Q12800) -0.02
TIAL1 isoform 2 (UniProt Q01085) 0.059
TRIM65 (UniProt Q6PJ69) -0.054
TTF2 (UniProt Q9UNY4) -0.046
TRAPPC9 isoform 2 (UniProt Q96Q05) -0.005

From the supplement of paper PMC10849652
